EPAC1 antag: EPAC1 (human) antagonism. O95398. EPAC1 GEF assay, Rap1b-BODIPY-GDP exchange fluorescence. Potency, µM (highest dose often 115 µM), without a hit: at the top dose activity change, negative = inhibition, usual class: inhibitors. 360,000 compounds, 0.14% hits. AID 720709;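 further: plate controls were vehicle for no effect and positive control for full effect; nearly all actives have a fitted effect of over 50% in size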
Target sequence (O95398 whole entry, looked up): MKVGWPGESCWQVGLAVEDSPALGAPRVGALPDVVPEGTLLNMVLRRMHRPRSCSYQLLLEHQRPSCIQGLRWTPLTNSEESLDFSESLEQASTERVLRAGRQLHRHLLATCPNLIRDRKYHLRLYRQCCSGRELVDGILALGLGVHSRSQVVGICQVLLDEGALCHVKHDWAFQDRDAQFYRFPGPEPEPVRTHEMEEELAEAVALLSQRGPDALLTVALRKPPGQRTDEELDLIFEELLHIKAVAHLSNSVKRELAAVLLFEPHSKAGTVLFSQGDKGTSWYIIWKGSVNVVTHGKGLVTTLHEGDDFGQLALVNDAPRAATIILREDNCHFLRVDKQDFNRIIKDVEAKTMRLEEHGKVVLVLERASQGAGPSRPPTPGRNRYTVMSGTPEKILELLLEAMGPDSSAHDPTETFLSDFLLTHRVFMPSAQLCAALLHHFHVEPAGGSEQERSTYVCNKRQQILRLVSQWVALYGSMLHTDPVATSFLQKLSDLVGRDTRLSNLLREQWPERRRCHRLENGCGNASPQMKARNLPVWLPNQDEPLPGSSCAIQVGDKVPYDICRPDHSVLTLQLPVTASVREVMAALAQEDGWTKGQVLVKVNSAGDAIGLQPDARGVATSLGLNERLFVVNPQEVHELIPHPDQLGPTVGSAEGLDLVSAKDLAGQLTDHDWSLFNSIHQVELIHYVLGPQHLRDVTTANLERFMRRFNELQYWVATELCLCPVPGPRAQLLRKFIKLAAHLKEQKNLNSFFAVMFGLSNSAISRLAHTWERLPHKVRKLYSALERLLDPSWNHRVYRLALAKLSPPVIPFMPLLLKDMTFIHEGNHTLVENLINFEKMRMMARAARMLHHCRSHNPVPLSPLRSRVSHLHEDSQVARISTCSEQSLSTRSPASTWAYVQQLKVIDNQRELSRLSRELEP
EPAC2 ag: EPAC2 (human) agonism; Q8WZA2; EPAC2 activation, biochemical qHTS; response scale: 100% = 6.5 mM cAMP response; Potency, µM (titrated, usually from 154 µM), inactives show at the top dose activation, hits mostly activators; 360,000 compounds, 0.079% hits; further: nearly all actives have a fitted effect of over 50% in size
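Nucleotide exchange monitored as fluorescence drop when BODIPY-GDP leaves Rap1B. Reaction: 100 nM EPAC2, 250 nM RAP1B-BODIPY-GDP, 50 uM GDP, room temperature, kinetic read over 30 min. Activity expressed relative to 6.5 mM cAMP.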
TDP1 block: inhibitors of human tyrosyl-DNA phosphodiesterase TDP1; Potency, µM (doses to about 130 µM), inactives show at the highest dose activity change, negative = inhibition, hits mostly inhibitors; Q9NUW8; recombinant TDP1, AlphaScreen DNA substrate cleavage; AID 485290; 350,000 compounds, 0.28% hits; further: on the % scale 0 is the no-effect control and ±100 the full control effect; nearly all actives have a fitted effect of over 40% in size
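Compounds were preincubated with Tdp1 (1 nM final) for 15 min at room temperature before substrate (15 nM final) started a 5 min reaction; beads (10 ug/ml final) were then added for 10 min before AlphaScreen detection.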
EPAC2 antag: EPAC2 (human) antagonism. Q8WZA2. 360,000 compounds, 0.18% hits. AID 720708. Potency, µM (doses to about 114 µM), inactives show top-dose activity, negative = inhibition, hits mostly inhibitors. EPAC2 GEF exchange of Rap1B-BODIPY-GDP, fluorescence; further: on the % scale 0 is the no-effect control and ±100 the full control effect; nearly all actives have a fitted effect of over 45% in size
ERG Ets-DNA blk: ERG Ets/DNA interaction inhibition; P11308; Potency, µM (highest dose often 76.9 µM), without a hit: top-dose FP activity, negative = inhibition, hits mostly inhibitors; AID 624246; fluorescence polarization, His-ERG Ets domain / labelled DNA; 370,000 compounds, 0.028% hits; active means well fitted inhibition curve with a large enough effect in the polarisation, with a control signal flat; inconclusive means small, poorly fitted or top-dose-only effect, or effect the other way, or a change in a side signal; inactive means no such curve, though single readings can be large or run the other way; the % refers to the polarisation;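 further: polarization taken with two DNA probes labelled with fluorescein and Texas red; % of control where 0% means no effect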
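His-tagged ERG Ets domain (1 uM in the protein solution; 300mM KCl, 50mM Tris-HCl, 1mM EDTA, 1mM DTT, pH 7.5) received compound, then a probe mix of 5 nM fluorescein-DNA and 100nM Texas-615-DNA. Fluorescence polarization was read for both dyes.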
EPAC1 agonist: EPAC1 (human) agonism. EPAC1 agonist qHTS, biochemical assay; response scale: 100% = response to 6.5 mM cAMP. Potency, µM (series often up to 154 µM), for the others: at the top dose activation, actives largely listed as activators. 360,000 compounds, 0.073% hits; further: nearly all actives have a fitted effect of over 60% in size
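Multi-concentration qHTS readout: loss of Rap1B-bound BODIPY-GDP fluorescence driven by 100 nM EPAC1 with excess GDP (50 uM), monitored kinetically at room temperature; agonist response expressed relative to 6.5 mM cAMP.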
* = called active by the depositor; [ ] = remark or other dose. Only some compounds are listed: those with a hit (about 0.54% of all), similar ones and a draw of the others. Unless noted, the call rests on the fitted dose curve; in most records, active means well fitted curve in the direction sought with a large enough effect; inconclusive means small, poorly fitted or top-dose-only effect, or another doubt; inactive means no such curve, though single readings can be large; an effect the other way counts as inactive or inconclusive. Potency means the concentration at half of the fitted maximal effect.

Screening O=C(CCCl)Nc1cccc2cccnc12 returned TDP1 block -0.1%.
`Oc1cc2ccccc2cc1-c1n[nH]c(=S)o1` gave EPAC1 antag 79.4µM*, EPAC2 ag 4.0%, TDP1 block 2.1%, EPAC2 antag -6.5%, ERG Ets-DNA blk 8.3% and EPAC1 agonist -8.9%.
Screening COc1ccc(NC(=O)c2cc(-c3ccco3)nc3ccccc23)cn1 returned EPAC1 antag inconclusive, EPAC2 ag -4.9%, TDP1 block 14.1µM*, EPAC2 antag -1.0%, ERG Ets-DNA blk -0.8% and EPAC1 agonist -2.4%.
O=[N+]([O-])c1cc(CN2CCN(c3cccc(C(F)(F)F)c3)CC2)c2cccnc2c1O was read as EPAC1 antag inconclusive, EPAC2 ag -16.7%, TDP1 block 11.6%, EPAC2 antag -5.9%, ERG Ets-DNA blk -0.3% and EPAC1 agonist -30.4%.
O=C(O)c1ccc2c(ccc3nn(-c4ccc(/C=C/c5ccc(-n6nc7ccc8cc(C(=O)O)ccc8c7n6)cc5[S+](=O)([O-])[O-])c([S+](=O)([O-])[O-])c4)nc32)c1 was read as TDP1 block 2.51µM*.
`Clc1ccc(CON/C=N/c2ncnc3sccc23)cc1` gave EPAC1 antag -21.2%, EPAC2 ag 7.94µM*, TDP1 block 2.0%, EPAC2 antag -15.2%, ERG Ets-DNA blk -3.7% and EPAC1 agonist 18.2%.
Screening Cc1ccc(NC(=O)CN2C(=O)S/C(=C/c3ccc(O)c([N+](=O)[O-])c3)C2=O)cc1C returned EPAC1 antag 44.7µM*, EPAC2 ag -12.2%, TDP1 block 79.4µM*, EPAC2 antag inconclusive, ERG Ets-DNA blk -5.5% and EPAC1 agonist 0.7%.
`O=C(O)c1ccc(Nc2nc(-c3cc4ccccc4oc3=O)cs2)cc1O` gave EPAC1 antag inconclusive, EPAC2 ag 9.8%, TDP1 block 79.4µM*, EPAC2 antag 3.6%, ERG Ets-DNA blk 15.1% and EPAC1 agonist 28.6%.
Screening CC(C)CC(=O)/C(=C/c1ccc(N(C)C)cc1)n1cncn1 returned EPAC1 antag 3.5%, EPAC2 ag -1.2%, EPAC2 antag 3.0%, ERG Ets-DNA blk -11.9% and EPAC1 agonist -9.5%.
For CCN1C(=O)N(C)[C@@H](c2ccccc2)C(C(=O)OC)=C1C the results were EPAC1 antag 3.1%, EPAC2 ag 4.8%, TDP1 block 8.0%[12.3 µM], EPAC2 antag -20.0%, ERG Ets-DNA blk -0.3% and EPAC1 agonist 8.4%.
Oc1ccc(NCc2ccccc2F)c2cccnc12 was read as TDP1 block 3.6%.
Screening COc1ccc(/C=C2\SC(=S)N(CCCC(=O)Nc3ccc(C(=O)O)cc3)C2=O)cc1OC returned EPAC1 antag -21.1%, EPAC2 ag 24.2%, TDP1 block 50.1µM*, EPAC2 antag -26.7%, ERG Ets-DNA blk 13.3% and EPAC1 agonist 7.2%.
O=C1CCCC2=C1C1(CCC1)N=C(Nc1nc3ccccc3o1)N2 was read as TDP1 block 1.4%.
For COc1ccc(S(=O)(=O)Nc2ccc(OCC(=O)O)cc2)c2ccccc12 the results were EPAC1 antag -14.9%, EPAC2 ag 7.3%, EPAC2 antag 89.1µM*, ERG Ets-DNA blk -1.3% and EPAC1 agonist 8.2%.
CCOc1cccc(C2C=C(c3ccc4c(c3)OCO4)NC(c3ccc(Br)cc3)N2)c1O (configuration not stated) was read as TDP1 block 3.2%.
Screening CCOc1ccc(C2C(C#N)=C(N)SC(N)=C2C#N)cc1OCC returned EPAC1 antag 29.3%, EPAC2 ag 4.6%, TDP1 block 3.6%, EPAC2 antag 12.3%, ERG Ets-DNA blk 4.3% and EPAC1 agonist 17.8%.
C=CCNc1nnc(Cc2ccc(C(C)C)cc2)c(=O)[nH]1 was read as EPAC1 antag -3.6%, EPAC2 ag 10.3%, TDP1 block 50.1µM*, EPAC2 antag 4.2%, ERG Ets-DNA blk -2.1% and EPAC1 agonist 1.5%.
Screening O=C(NS(=O)(=O)c1ccc2ccc(S(=O)(=O)NCCSc3ccccc3)cc2c1)c1cccc2ccccc12 returned EPAC1 antag 56.2µM*, EPAC2 ag 3.2%, EPAC2 antag inconclusive and EPAC1 agonist -1.2%.
`Cc1ccc(-c2nc3cnccn3c2Nc2ccc(C(C)C)cc2)o1` gave TDP1 block 2.6%.
`COc1cc2c(c(OC)c1OC)C(c1ccc3c(c1)OCO3)CC(=O)O2` (configuration not stated) gave EPAC1 antag -1.2%, EPAC2 ag 12.0%, TDP1 block 1.0%[56.1 µM], EPAC2 antag 39.8µM*, ERG Ets-DNA blk 9.1% and EPAC1 agonist 3.8%.
Screening CCC(C(=O)OC(C)C)c1ccc2ccccc2c1 (configuration not stated) returned EPAC1 antag 2.1%, EPAC2 ag 5.8%, TDP1 block -19.2%, EPAC2 antag inconclusive, ERG Ets-DNA blk 9.4% and EPAC1 agonist 3.8%.
`CC(=O)OCCCNc1cc(SCc2ccco2)c2nonc2c1[N+](=O)[O-]` gave EPAC1 antag inconclusive, EPAC2 ag -5.1%, TDP1 block -2.8%, EPAC2 antag -9.5%, ERG Ets-DNA blk 33.2% and EPAC1 agonist 9.5%.
For O=C1S/C(=C\c2ccc(O)c([N+](=O)[O-])c2)C(=O)N1Cc1cccc([N+](=O)[O-])c1 the results were EPAC1 antag inconclusive, EPAC2 ag -2.4%, TDP1 block 5.1%, EPAC2 antag inconclusive, ERG Ets-DNA blk -0.7% and EPAC1 agonist 10.2%.
`O=C(NCC1CC1)c1cccc2c1C(=O)c1ccc(-c3ccc(OC(F)(F)F)cc3)cc1S2(=O)=O` gave EPAC1 antag -17.4%, EPAC2 ag -3.5%, TDP1 block 1.3%, EPAC2 antag inconclusive, ERG Ets-DNA blk -11.0% and EPAC1 agonist -5.1%.
Screening CCOc1c(O)ccc(/C=C2\SC(=S)NC2=O)c1[N+](=O)[O-] returned EPAC1 antag -21.1%, EPAC2 ag 2.1%, TDP1 block 0.0%, EPAC2 antag 56.2µM*, ERG Ets-DNA blk 12.2% and EPAC1 agonist -1.4%.
For O=C(N/N=C/c1cccc(O)c1)c1ccccc1O the results were EPAC1 antag -25.9%, EPAC2 ag inconclusive, EPAC2 antag 10.2%, ERG Ets-DNA blk 15.3% and EPAC1 agonist -7.9%.
`CCOc1c2c(c(-c3ccc4c(c3)OCO4)c3cc(OC)c(OC)cc13)C(=O)OC2` gave TDP1 block 2.6%.
O=C(OCC#CCSc1nnc(-c2cccc(F)c2)o1)c1ccc(F)cc1 was read as TDP1 block -7.5%.
Screening CC(Sc1nc2sc3c(c2c(=O)n1-c1ccccc1)CCCC3)C(=O)O (configuration not stated) returned EPAC1 antag 8.9%, EPAC2 ag -1.3%, TDP1 block -1.2%, EPAC2 antag -10.4%, ERG Ets-DNA blk 28.4% and EPAC1 agonist -14.5%.

Screens as filed in PubChem BioAssay.
